Data: PubChem BioAssay

Assay: inhibitors of poly I:C-induced TLR3 signaling, primary screen, cell-based, poly I:C stimulus, luciferase, 10K MLSCN set (AID 602277)
Conditions: HEK293-TLR3 RL24 IRF3 luciferase reporter, at 10 µM, hits give high values;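 active = inhibition of the reporter signal at or above 50%; inactive = inhibition below 50%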

inhibition, inactive:
COc1ccc(-c2nc3c(c(SCC(=O)N4CCOCC4)n2)COC(C)(C)C3)cc1 19.9%, CCN(CC)C(=O)c1ccc(CS(=O)(=O)c2ccc(OC)cc2)o1 -10.1%, CC(C)CCNC(=O)NC(=O)COc1ccccc1C#N -112%, CCOC(=O)N1CCN(S(=O)(=O)c2ccc(F)c(C(=O)Nc3cc(C)cc(C)c3)c2)CC1 14.3%, Cc1nnc(SCC(=O)Nc2c(Cl)cccc2Cl)[nH]c1=O 41.1%, CCCCN(CCCC)CCn1cnc2c([nH]c3ccc(OC)cc32)c1=O 30.7%, CC(=O)c1ccc(OCC(O)CN2CC(C)OC(C)C2)cc1 (stereo not given) 16.8%, CCOc1ccc(-c2nc(C#N)c(NCc3ccc4c(c3)OCO4)o2)cc1 -18.3%, Cc1cc(N=Cc2cc(Br)ccc2O)no1 15.7%, CCCCN1C(=O)C2C(C(=O)Nc3cccc(OC)c3)C3C=CC2(O3)C1C(=O)NC1CCCCC1C (stereo not given) 24.4%, CN(C)S(=O)(=O)c1ccc2c(c1)c(=O)c(C(=O)NCCCN1CCCCCC1)cn2C 31.9%, COc1ccc(C(=O)N2CCN(c3nc4cc(C)ccc4cc3C#N)CC2)c(OC)c1 22%, COc1cc(C(=O)OC(C)CN2CCCC2)cc(OC)c1OC (stereo not given) 11.1%, Cc1ccnc2c(N3C(=O)C4C5C=CC(C5)C4(C)C3=O)cccc12 (stereo not given) 28.5%, COc1ccc(OC)c(NC(=O)CSc2nnc(Cc3cccn3C)n2-c2ccc(F)cc2)c1 30.1%, COc1ccc(C2=NO[C@@H]3C(=O)N(c4cccc(C)c4C)C(=O)[C@H]23)cc1OC -5.53%, CN(C)c1nc(SCCOC(=O)c2ccccc2)nc(N(C)C)n1 11.2%, CCN(CC)c1ccc(-c2c(C#N)c(N)nc(OC)c2C#N)cc1 18.3%, COc1ccc(CN(CC(=O)NCC2CCCO2)C(=O)CNS(=O)(=O)c2ccc(C)cc2)cc1 (stereo not given) 3.49%, COC(=O)c1sccc1NC(=O)c1csc(C)c1 36.8%, Cc1ccc(C(=O)CC2(O)C(=O)N(C)c3ccc(Br)cc32)c(C)c1 (stereo not given) 31.5%, CC(=O)Nc1c(-c2ccc(F)cc2)nc2ccccn12 4.82%, CCCc1cc(=O)[nH]c(/N=C(\N)Nc2ccccc2)n1 16.6%, O=C(CN1CCCC1)Nc1ccc(NC(=O)Nc2ccccc2)cc1 -54.6%, Cc1ccc(CN2C(=O)CCC2C(=O)NC2CCCC2)cc1 (stereo not given) 21.8%, CSCSC1=C(C#N)C(c2ccc(Cl)cc2)C(C(C)=O)=C(C)N1 (stereo not given) 23.2%, COc1ccc(OC)c(S(=O)(=O)N2c3ccccc3CC2C)c1 (stereo not given) 21.2%, CC(=O)Nc1ccc(OCC(O)Cn2nc(C)nc2C)cc1 (stereo not given) 23.2%, CC(C)C1C2=C(CC(C)(C)CC2=O)ON1c1ccccc1 (stereo not given) 16.5%, O=C(CN1C(=O)C2C3C=CC(C3)C2C1=O)NCc1ccc2c(c1)OCO2 (stereo not given) 6.98%, COc1ccc(C(=O)Nc2ccc(S(=O)(=O)Nc3onc(C)c3C)cc2)cc1 2%, Cc1nnc(SCc2ccccc2)n1N 16.6%, O=C(c1ncn[nH]1)N1CCN(c2nc(-c3ccccc3)cs2)CC1 -36.8%, Cc1cc(C)nc(SC2=CS(=O)(=O)c3ccccc32)n1 -5.16%, CC(=O)OC1c2ccccc2C(=O)N1c1ccccc1C (stereo not given) 22.9%, CCCCn1c(=O)[nH]c(=O)c2c1nc(COc1ccc(C#N)cc1)n2CCC 30.2%, Cc1ccccc1CSc1nnc(C)c(=O)[nH]1 13.6%, Cc1nc2cc(C(=O)O)ccc2n1-c1ccc(F)cc1F 27.2%, CC(C)[C@H](NC(=O)NC1CCCC1)C(=O)O 16.1%, Cc1ccccc1N1OC2C(=O)N(c3ccc(F)cc3)C(=O)C2C1c1ccccn1 (stereo not given) 21.1%
